Experimental findings from PubChem BioAssay AID489043 (National Center for Advancing Translational Sciences (NCATS), 2010) are described below.

Results filed as inconclusive are left out. Values without a mark were called inactive. The source made the active and inactive calls. Calls come from the whole dose curve; as a rule, active = well fitted activation curve with a large enough effect; inconclusive = small, poorly fitted or top-dose-only effect; inactive = flat fitted curve, though single readings scatter.
Potency is the fitted concentration of half-maximal effect.

Relaxin receptor 2 (Homo sapiens), sequence (Q8WXD0 whole entry, looked up): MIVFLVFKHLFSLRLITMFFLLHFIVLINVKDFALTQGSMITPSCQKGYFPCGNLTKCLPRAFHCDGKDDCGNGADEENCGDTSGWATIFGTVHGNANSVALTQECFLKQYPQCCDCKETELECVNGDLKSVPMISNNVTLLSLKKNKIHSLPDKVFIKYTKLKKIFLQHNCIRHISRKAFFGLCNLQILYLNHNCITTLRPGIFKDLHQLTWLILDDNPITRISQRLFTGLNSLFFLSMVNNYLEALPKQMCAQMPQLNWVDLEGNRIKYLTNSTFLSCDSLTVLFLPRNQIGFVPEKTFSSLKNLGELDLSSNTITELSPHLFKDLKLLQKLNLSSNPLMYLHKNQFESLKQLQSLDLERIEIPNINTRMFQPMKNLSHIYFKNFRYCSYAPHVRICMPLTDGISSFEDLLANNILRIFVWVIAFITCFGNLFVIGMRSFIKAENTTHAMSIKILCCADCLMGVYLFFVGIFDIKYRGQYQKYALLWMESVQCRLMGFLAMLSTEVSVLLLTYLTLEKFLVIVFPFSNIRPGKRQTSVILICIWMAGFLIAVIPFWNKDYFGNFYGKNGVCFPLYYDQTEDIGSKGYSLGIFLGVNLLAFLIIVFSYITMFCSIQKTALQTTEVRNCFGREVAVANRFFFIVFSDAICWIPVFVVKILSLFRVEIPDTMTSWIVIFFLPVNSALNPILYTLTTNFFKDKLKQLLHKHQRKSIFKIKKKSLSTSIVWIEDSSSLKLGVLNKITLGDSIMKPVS

This experiment concerns the target Relaxin receptor 2 (Homo sapiens) (UniProt Q8WXD0). Description: qHTS Assay for Agonists of the Relaxin Receptor RXFP1: RXFP2 Hit Validation. Note: nearly all actives have a fitted effect of over 65% in size. The note with it: HEK293 RXFP2 cAMP TR-FRET, 30 min; series mostly up to 115 µM; activation: at the top concentration. The procedure, abridged: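 TR-FRET cAMP read-out in lysed HEK293 RXFP2 cells, normalized to buffer (basal) and 29 nM porcine relaxin (100%). Compounds 30 min, 37C, with Ro 20174 present. EC50 via standard Hill equation.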
(In general: Quantitative high-throughput screening tests each substance at several concentrations.)
In the case of `O=C(Nc1ccccc1C(=O)Nc1ccccc1C(=O)NCc1ccco1)c1ccco1`, the Potency result was “inactive”.

`Cc1cc(C(=O)COC(=O)Cn2cnc3c2c(=O)n(C)c(=O)n3C)c(C)n1C`: the Potency was 15.5 µM (active).

As for `Cc1ccccc1OCC(=O)Nc1sc(C(=O)Nc2cccc(C)c2C)c(C)c1C#N`, the Potency is 6.9 µM (active).

With `Brc1ccc2ncnc(NCc3cccnc3)c2c1`, the Potency is 43.6 µM (active).

Consider `Cc1cccc(C(=O)Nc2ccccc2C(=O)NCc2ccco2)c1`, for which the “activation” value is 13% [at 125 µM].

`CCc1nnc(NC(=O)CSc2nc(C)nc3c2c(=O)n(C)c(=O)n3C)s1`: the Potency was 10.9 µM (active).

With `O=C(Nc1ccccc1C(=O)N1CCN(c2ccccc2)CC1)c1ccco1`, the “activation” value was -2.96% [at 125 µM].

In the case of `CN1CCN(C(=O)CCc2nnc3ccc(N4CCC5(CC4)OCCO5)nn23)CC1`, the “activation” value is 25.3%.

Turning to `CN(Cc1ccccc1)C(=O)c1ccccc1NC(=O)c1ccco1`, the “activation” value was 3.37% [at 125 µM].

With `CC(=O)Nc1ccc(S(=O)(=O)NCc2cc(=O)n(C)c(=O)n2C)cc1`, the Potency was 30.9 µM (active).

As to `Cc1nnc(Nc2ccc(S(N)(=O)=O)cc2)c2ccccc12`, the Potency is 34.6 µM (active).

`Cc1ccc(C(=O)Nc2ccccc2C(=O)NCc2ccco2)cc1`: the “activation” value was 0.29% [at 125 µM].

For the compound `CN(C)CCCn1c(SCC(=O)Nc2nc(-c3cccc(Br)c3)cs2)nc2ccccc2c1=O`, the “activation” value is -4.88%.

For `O=C(Nc1ccccc1C(=O)N1CCOCC1)c1ccco1`, the “activation” value is 0.881% [at 125 µM].

For the compound `O=C(Nc1cccc(C(F)(F)F)c1)c1ccccc1NC(=O)C1CCCCC1`, the Potency entry was “inactive”.

As to `CCCC(=O)Nc1ncnc2c1ncn2[C@@H]1O[C@@H]2COP(=O)(O)O[C@H]2[C@H]1OC(=O)CCC`, the Potency was 1.38 µM (active).

For the compound `Cc1ccc2[nH]c3c(=S)nc[nH]c3c2c1`, the Potency was 6.9 µM (active).

Take `CCCCn1c(SCC(=O)N2CCOCC2)nc2c1c(=O)n(C)c(=O)n2C`: the Potency was 38.9 µM (active).

`O=C(Oc1ccccc1)Oc1ccc2c(c1)oc(=O)c1ccccc12`: the Potency was 19.4 µM (active).

`Cc1noc(NS(=O)(=O)c2ccc(N3Cc4ccccc4C3=O)cc2)c1C`: the Potency was 11.9 µM (active).

Take `O=C(Nc1ccccc1C(=O)N1CCCCC1)c1ccco1`: the “activation” value is -0.174% [at 125 µM].

Take `Cc1cc(C)nc(/N=C(\N)Nc2ccc(S(=O)(=O)Nc3nccc(C)n3)cc2)n1`: the Potency is 34.6 µM (active).

For `CCN1CCN(C(=O)CCc2nnc3ccc(N4CCC5(CC4)OCCO5)nn23)CC1`, the Potency was 38.9 µM (active).

`C=CCSc1nc2c(c(=O)[nH]1)C(C(C)C)C(C#N)=C(N)O2` (stereo not drawn): the Potency was 43.6 µM (active).

For the compound `Nc1ncnc2c1ncn2[C@@H]1O[C@H](COS(=O)(=O)O)[C@@H](O)[C@H]1O`, the Potency was 12.3 µM (active).

Consider `Cc1ccc2cc(CN(C(=O)c3cccs3)c3ccccc3)c(=O)[nH]c2c1`, for which the “activation” value was 5.18%.

Regarding `CN1C(=O)c2ccc(C(=O)Nc3ccc(Br)cn3)cc2C1=O`, the Potency was 21.8 µM (active).

For the compound `CCOc1ccc2cc(C#N)c(SCC(=O)NC(C)CC)nc2c1` (stereo not drawn), the Potency was 6.15 µM (active).

As for `CC(C(=O)Nc1cccnc1)n1cc([N+](=O)[O-])cn1` (stereo not drawn), the “activation” value is 24%.

As for `O=C(O)c1ccc(CN2C(=O)c3ccc(C(=O)O)cc3C2=O)cc1`, the “activation” value is 5.29%.

On to `O=C(O)CCNc1ccc(NCCC(=O)O)c2c1C(=O)c1ccccc1C2=O`, for which the “activation” value is 1.48%.

Regarding `Cc1cccc(NC(=O)c2ccccc2NC(=O)c2ccco2)c1`, the “activation” value is -1.83% [at 125 µM].

Regarding `CC1C/C(=N\NC(N)=S)c2cc(Cl)ccc2S1` (stereo not drawn), the “activation” value was 17.3%.
